# Results with a measured potency or affinity are listed apart.
# System: Cryptococcus neoformans
# Settings: Concentration 20 uM; ASSAY_TEST Inhibition of Fungal Growth; detection method Resazurin; Absorption (OD600-OD570); plate type 384well; NBS; CORNING #3640
row,SMILES,Inhibition [%]
1,O=c1cnn([C@@H]2O[C@H](CO)[C@@H](O)[C@H]2O)c(=O)[nH]1 [6-AZAURIDINE],7.24
2,NC(N)=Nc1nc(CSCC/C(N)=N/S(N)(=O)=O)cs1 [FAMOTIDINE],-2.8
3,CN(C)CCCN1c2ccccc2CCc2ccc(Cl)cc21.Cl [CLOMIPRAMINE HYDROCHLORIDE],-9.01
4,CC(N)C12CC3CC(CC(C3)C1)C2.Cl (stereo not given) [RIMANTADINE HYDROCHLORIDE],-3.72
5,CN(C)C(=O)Oc1ccc[n+](C)c1.[Br-] [PYRIDOSTIGMINE BROMIDE],-8.97

# Reference: ChEMBL document CHEMBL4513141, “CO-ADD screening of NIH (USA) - Clinical Collection” (2021)
